D3 ag – activates the human D3 dopamine receptor; 410,000 tested, 0.58% active; D3R DiscoveRx beta-arrestin cells, luminescence, 90 min; max activation, %; AID 652048; in the data active = max activation above about 30%
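Agonist-mode cell screen: cells plated at 1500/well and incubated overnight at 37 °C, then exposed to library compounds for 90 min at 37 °C. Detection reagent was added for 30–60 min at room temperature, and luminescence was read.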
GLP-1R inv ag – acts as inverse agonist at human GLP-1 receptor. HEK293 GLP-1R CRE-luciferase, luminescence, 24 h; GLP-1R form is constitutively active. Potency, µM (top dose mostly 38.3 µM), most hits filed as inhibitors. 410,000 tested, 1.6% active; note: nearly all actives have a fitted effect of over 55% in size
Target sequence (P43220 whole entry, looked up): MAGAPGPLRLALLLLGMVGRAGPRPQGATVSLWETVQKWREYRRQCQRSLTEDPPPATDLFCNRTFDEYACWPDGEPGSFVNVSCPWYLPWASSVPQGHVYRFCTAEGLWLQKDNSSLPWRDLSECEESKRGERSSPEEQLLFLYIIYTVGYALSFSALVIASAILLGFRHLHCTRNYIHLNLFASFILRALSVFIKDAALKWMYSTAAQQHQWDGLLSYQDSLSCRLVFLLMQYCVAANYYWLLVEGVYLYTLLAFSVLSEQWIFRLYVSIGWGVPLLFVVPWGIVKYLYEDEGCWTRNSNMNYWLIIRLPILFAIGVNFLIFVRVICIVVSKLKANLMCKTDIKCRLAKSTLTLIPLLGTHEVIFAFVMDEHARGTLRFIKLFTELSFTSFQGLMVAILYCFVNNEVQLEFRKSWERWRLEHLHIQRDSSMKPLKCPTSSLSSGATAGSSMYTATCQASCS
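Inverse agonism was detected as reduced cAMP-driven luciferase luminescence after 24 h compound treatment. The cells were HEK293 clones expressing constitutively active human GLP-1R with the reporter. Reporter-only and GPR119 cell lines served as counterscreen controls.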
DRD3 antagonist – blocks the human D3 dopamine receptor | P35462 | D3R cells, DiscoveRx beta-arrestin luminescence, antagonist mode; active compounds read low | max response, negative = inhibition, % | 360,000 tested, 2.5% active | AID 652054; in the data active = max response below about -50%; inconclusive = no clear call, values can overlap the other calls
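Cells expressing the human receptor were seeded at 1500 cells/well, incubated overnight at 37 degrees C in 5% CO2, then exposed to library compounds with dopamine controls for 90 minutes at 37 degrees C before luminescent detection.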
GLP1R ag – agonists of human GLP-1 receptor. P43220. HEK293 GLP-1R CRE-luciferase, luminescence, 4-6 h; cells express a hypersensitive GLP-1R form. Potency, µM (series often up to 45.6 µM), hits mostly activators. 380,000 tested, 0.007% active
Large screens that a line does not name were inactive. Shown are actives, neighbours in structure and some others; about 4.3% of the full set was active somewhere. Unless noted, calls come from the whole dose curve; as a rule, active = well fitted curve in the direction sought with a large enough effect; inconclusive = small, poorly fitted or top-dose-only effect, or another doubt; inactive = no such curve, though single readings can be large; an effect the other way counts as inactive or inconclusive.

Cc1ccc(Cn2c(CCNc3nc(-c4ccc(C)cc4)cs3)nc3cc(C(=O)NCCCO)ccc32)cc1	D3 ag 31
CCc1ccccc1N(CC)C(=O)c1c(C)oc2ncn(C)c(=O)c12	none (no result: DRD3 antagonist, GLP1R ag)
Cc1c(CCCl)c(Cl)n2c(nc3ccccc32)c1C#N	GLP-1R inv ag inconclusive, DRD3 antagonist -103
COc1ccc(Cn2ccc3nc(C)c(C(=O)Nc4cc(C)cc(C)c4)cc3c2=O)cc1	none (no result: DRD3 antagonist, GLP1R ag)
O=C(Oc1ccccc1F)c1nc(SCc2ccc(F)cc2)ncc1Cl	none (no result: DRD3 antagonist, GLP1R ag)
C/C=C/c1ccc(OCC(O)CNCCc2ccc(OC)cc2)c(OC)c1 (stereo not given)	GLP-1R inv ag inconclusive
COc1cc(-c2nn3c(Cc4ccccc4)nnc3s2)cc(OC)c1OC	D3 ag 31
CCCCN1C(=O)C(O)(CC(=O)c2ccc(C)cc2C)c2cc(Br)ccc21 (stereo not given)	GLP-1R inv ag 10µM (no result: DRD3 antagonist, GLP1R ag)
[O-]/C(=C(\C(=S)Nc1ccc(SC(F)F)cc1)[n+]1cccc(CO)c1)c1ccc(Cl)s1	GLP-1R inv ag 5.01µM
O=C(CSc1nc(C(F)(F)F)cc(=O)[nH]1)N1CCCC1	none
COc1ccc(Cn2ccc3nc(C)c(C(=O)Nc4ccc(OC)cc4OC)cc3c2=O)cc1	none (no result: DRD3 antagonist, GLP1R ag)
CN1CCN(C(c2cccc(Br)c2)c2sc3nc(-c4ccco4)nn3c2O)CC1 (stereo not given)	none (no result: DRD3 antagonist, GLP1R ag)
CCN(CC)S(=O)(=O)c1cccc(NC(=O)Nc2cccc(C(F)(F)F)c2)c1	GLP-1R inv ag 7.9µM
CN(C)CCN(C(=O)C1CCN(S(=O)(=O)c2cccs2)CC1)c1nc2ccccc2s1	none
Cc1onc(-c2ccccc2)c1C(=O)OCC(=O)Nc1ccc(Cl)cc1	GLP-1R inv ag 11µM
COc1cc(Cl)c(C)cc1NC(=O)c1cnc(N2CCCCC2)c2ccccc12	none (no result: DRD3 antagonist, GLP1R ag)
CCC(=O)N1CCc2cc(CNC(=O)C(CC)c3ccccc3)ccc21 (stereo not given)	none (no result: DRD3 antagonist, GLP1R ag)
CN(C)c1ccc(CN(Cc2ccco2)C(=O)c2ccco2)cc1	GLP-1R inv ag 11.2µM
Cc1ccc(NS(=O)(=O)c2ccc(-n3cccn3)cc2)c(Br)c1	GLP-1R inv ag inconclusive
O=C1C=C(c2c(O)ccc3ccccc23)c2ccccc2C1=O	GLP-1R inv ag inconclusive, DRD3 antagonist -62
C=CCNC(=O)N1C2=NC(C(=O)OC)=C(C(=O)OC)[C@@H]3N(Cc4ccccc4)c4ccccc4[C@]23C[C@H]1C(=O)OC	none
Cc1cccc(NC(=O)c2ccc(CNS(=O)(=O)c3ccc4c(c3)C(C)(C)C(=O)N4C)cc2)c1	GLP-1R inv ag inconclusive (no result: DRD3 antagonist, GLP1R ag)
CC(=O)C1(C)C(=O)N(c2ccc(C)cc2)C(=O)N1c1ccc(C)cc1 (stereo not given)	none
Cc1cc(C)cc(OCCCn2c(CCNC(=O)C3CCCCC3)nc3ccccc32)c1	none (no result: DRD3 antagonist, GLP1R ag)
Cc1ccc(N2CCN(C(=O)c3cc(S(=O)(=O)N4CCCCC4)c[nH]3)CC2)c(C)c1	none (no result: DRD3 antagonist, GLP1R ag)
CC1CCc2c(sc3ncnc(N4CCOCC4)c23)C1 (stereo not given)	none
Cc1cc(N2CCN(Cc3nc(-c4ccc(F)cc4)oc3C)CC2)cc(C)n1	GLP-1R inv ag 4.47µM
CN(C)C(=O)N1CCN(S(=O)(=O)c2ccc3ccccc3c2)CC1	D3 ag 30.5
COC(=O)c1c(NC(=O)CSc2nnnn2-c2ccccc2)sc2c1CCC(C(C)(C)C)C2 (stereo not given)	GLP-1R inv ag 5.6µM
O=C(Nc1cccc(S(=O)(=O)N2CCCCC2)c1)Nc1ccc(Cl)cc1Cl	GLP-1R inv ag 3.55µM
Cc1onc(-c2ccccc2)c1C(=O)N1CCN(C(=O)c2ccco2)CC1	DRD3 antagonist -125
O=C(O)c1ccc(N2C(=O)c3[nH]nc(-c4ccccc4)c3C2c2cccc(F)c2)cc1 (stereo not given)	none (no result: DRD3 antagonist)
CC(=O)Oc1ccccc1C(=O)C=Cc1cccc([N+](=O)[O-])c1	GLP-1R inv ag inconclusive, DRD3 antagonist -56
CO/N=C(/CNC(=O)c1cccc(Cl)c1)c1ccc(Cl)cc1	GLP-1R inv ag 11.2µM
O=C(c1ccccc1)N1CCN(C(=O)c2ccccc2)C1c1ccccc1	DRD3 antagonist -51
CC(C)C[C@H]1CN=C(Nc2ccccc2)N1CCCC1CCCCC1	GLP-1R inv ag inconclusive
CC(=O)N1CCN(C(C)=O)C1c1ccccc1	none
Cc1ccc(O)c(NC(=O)c2nc3nc(C)cc(C(F)F)n3n2)c1	none (no result: DRD3 antagonist)
COc1ccc(C(NC(=O)C2CCN(CCc3ccccc3)CC2)c2ccccn2)cc1 (stereo not given)	GLP-1R inv ag inconclusive, DRD3 antagonist -75
CCc1ccccc1N(CC)C(=O)CCc1nc(-c2ccc(C)cc2)no1	GLP-1R inv ag 8.9µM
[O-]/C(=C(\C(=S)Nc1ccc(SC(F)F)cc1)[n+]1ccccc1)c1cc(Cl)ccc1Cl	GLP-1R inv ag 6.31µM
COc1ccc(-n2ncc3c(N4CCN(c5cccc(C)c5)C(C)C4)ncnc32)cc1 (stereo not given)	GLP-1R inv ag inconclusive (no result: DRD3 antagonist, GLP1R ag)
Cc1nc(N2CCN(Cc3ccccc3)CC2)nc2c1C(=O)CC(c1ccco1)C2 (stereo not given)	DRD3 antagonist -52.8
COC(=O)c1sccc1S(=O)(=O)N1CCN(c2cccc(C)c2C)CC1	GLP-1R inv ag inconclusive (no result: DRD3 antagonist, GLP1R ag)
CCOc1cc(N2CCOCC2)c(OCC)cc1NC(=O)CSc1ccccc1C(=O)O	none
CCn1cc(C(=O)N2CCN(c3cccc(Cl)c3)CC2)c(=O)c2cc(S(=O)(=O)N3CCOCC3)ccc21	none (no result: DRD3 antagonist)
COc1ccc2cc3c(N)c(C(=O)NCc4ccco4)sc3nc2c1	DRD3 antagonist -54.6
Cc1ccc(NC(=O)CCCN2C(=O)COc3ccc(C)cc32)c(C)c1	GLP-1R inv ag inconclusive (no result: DRD3 antagonist, GLP1R ag)
Cc1cccc(/C=N/Nc2ccc3ccccc3n2)c1	GLP-1R inv ag 10µM
O=C(COc1ccccc1)Nc1nc2c(s1)CCCC2	GLP-1R inv ag inconclusive, DRD3 antagonist -77.4
CCc1cc2c(cc3c(=O)n(CCCC(=O)NCc4ccccc4Cl)nc(CC)n32)s1	none (no result: DRD3 antagonist, GLP1R ag)
O=C(Cc1ccc(Cl)cc1)Nc1ccc(-c2nnc(-c3ccco3)o2)cc1	GLP-1R inv ag 10µM
O=C(CC1C[C@H](C(=O)N2CCCCC2)[C@@]2(CCc3ccccc3)c3[nH]c4ccccc4c3CCN2C1=O)NCc1ccco1 (stereo not given in full)	none
CSCCC(c1nnnn1C(C)(C)C)N1CCN(C/C=C/c2ccccc2)CC1 (stereo not given)	DRD3 antagonist -82.1
Cc1ccc(NC2CCCCC2NS(=O)(=O)c2ccccc2)c(C)c1 (stereo not given)	GLP-1R inv ag inconclusive
COc1ccc(CNC(=O)[C@H](C)NC(=O)C2CCN(C(=O)[C@@H](N)CCSC)CC2)cc1	none
O=C1Nc2ccccc2C1=Nc1cccc([N+](=O)[O-])c1	none

Bioassay records from PubChem BioAssay.
